# From the supplement of paper PMC10646978
# ± gives the standard deviation.
# What was measured:
# Conditions in all cases: modulator concentration 10 µM
# [1] = system: RAW-Dual (murine macrophage reporter line); experiment: NF-kB reporter (SEAP) activity fold change vs agonist alone; higher = enhanced NF-kB activity
# Procedure, shortened: (§1)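 Overnight stimulation with a PRR agonist followed pre-incubation for 1 hour at 37 °C with compound at 10 μM final. This was done in RAW-Dual murine macrophage reporter cells seeded at 50 000 per well in 384-well plates. NF-κB (SEAP, QUANTI-Blue absorbance at 620 nm) and IRF (Lucia luciferase, QUANTI-Luc luminescence) were read from the supernatant. Each reporter's fold change relative to the mean agonist-only control on the same plate was averaged over replicate plates.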
# [2] = system: RAW-Dual (murine macrophage reporter line); experiment: IRF reporter (Lucia luciferase) activity fold change vs agonist alone; higher = enhanced IRF activity
# Procedure, shortened: as §1
# [3] = system: RAW-Dual (murine macrophage reporter line); experiment: viability score (confluency relative to resting cells, overnight) (fraction); higher = more viable, active = viable (0.7 or more)
# Procedure, shortened: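 A compound met the cutoff when both of two confluency masks exceeded 70% of resting cells. Those masks were made with IncuCyte software from IncuCyte images of RAW-Dual macrophages treated overnight at 10 μM final. This is the basis of the viability score, which is confluency relative to resting cells.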
# [4] = agonist: CpG ODN 1826 0.5 ug/mL
Structure (SMILES),"NF-kB reporter [1, 4]",NF-kB reporter ([1]; agonist: LPS 0.1 ug/mL),NF-kB reporter ([1]; agonist: MPLA […]),IRF reporter ([2]; agonist: 3'3'-cGAMP 10 ug/mL),IRF reporter ([2]; agonist: LPS 0.1 ug/mL),IRF reporter ([2]; agonist: MPLA […]),viability score [3]
Oc1c2c(nc3cc(-c4ccc(Br)cc4)nn13)CCS2,1.06 ± 0.084,1.04 ± 0.064,0.857 ± 0.082,0.857 ± 0.03,1.19 ± 0.16,0.921 ± 0.2,1.01 (active)
Cc1ccc(C2(c3ccc(C)cc3)CC2C(=O)Nc2ccncc2)cc1 (stereo not drawn),0.811 ± 0.095,0.865 ± 0.076,0.908 ± 0.033,0.764 ± 0.045,1.04 ± 0.09,1.02 ± 0.074,1 (active)
COc1ccc(C=C(NC(=O)c2ccccc2)C(=O)NCCC(=O)OCc2ccccc2)cc1,0.996 ± 0.082,1.04 ± 0.096,0.875 ± 0.073,0.841 ± 0.024,1.4 ± 0.14,1.11 ± 0.22,1.01 (active)
c1ccc(-n2nnnc2Sc2ncnc3sc4c(c23)CCCC4)cc1,0.74 ± 0.043,0.481 ± 0.088,0.442 ± 0.027,0.0638 ± 0.0026,0.349 ± 0.095,0.835 ± 0.14,0.994 (active)
CCCCCCc1cc2cc(-c3nc(-c4ccc(Oc5ccccc5)cc4)cs3)c(=O)oc2cc1O,0.962 ± 0.096,1.04 ± 0.085,0.946 ± 0.068,0.873 ± 0.024,1.42 ± 0.22,1.12 ± 0.29,1.01 (active)
NCCNc1ccc(NCCN)c2c1C(=O)c1ccncc1C2=O.O=C(O)/C=C\C(=O)O.O=C(O)/C=C\C(=O)O,0.917 ± 0.04,1 ± 0.085,1.13 ± 0.066,1.02 ± 0.049,1.36 ± 0.29,1.66 ± 0.55,0.97 (active)
COC(=O)c1ccc(CSc2ccc3nnc(-c4cccc(F)c4)n3n2)o1,1 ± 0.08,1.18 ± 0.072,1.03 ± 0.062,0.966 ± 0.035,1.05 ± 0.082,0.968 ± 0.093,0.998 (active)
Cc1ccc(NS(=O)(=O)c2cc3c4c(cccc4c2)C(=O)NC3=O)cc1C,0.535 ± 0.034,0.381 ± 0.03,0.875 ± 0.025,0.532 ± 0.033,0.908 ± 0.092,0.815 ± 0.14,0.802 (active)
CCCCC(=O)N(Cc1ccc(-c2ccccc2-c2nn[nH]n2)cc1)C(C(=O)O)C(C)C (stereo not drawn),1.12 ± 0.27,0.965 ± 0.081,1.02 ± 0.082,0.71 ± 0.055,1.03 ± 0.14,1.04 ± 0.2,1 (active)
COc1ccc(C=NNc2nc(-c3ccccc3)cc(-c3ccc(Br)cc3)n2)c(OC)c1,0.918 ± 0.091,0.94 ± 0.1,1.03 ± 0.12,0.96 ± 0.03,1.08 ± 0.12,1.08 ± 0.17,1.03 (active)
CCOC(=O)N1CCN(C(=O)CSc2nnc(-c3cccc(Cl)c3)o2)CC1,0.846 ± 0.18,0.96 ± 0.065,0.974 ± 0.057,0.769 ± 0.03,1.29 ± 0.1,1.04 ± 0.11,0.95 (active)
CN(C)CCS(=O)c1ccccc1 (stereo not drawn),0.955 ± 0.08,0.907 ± 0.071,1.16 ± 0.21,0.983 ± 0.038,1.32 ± 0.23,1.39 ± 0.27,1.04 (active)
O=[N+]([O-])c1cc(C(O)(C(F)(F)F)C(F)(F)F)cc([N+](=O)[O-])c1Cl,1.07 ± 0.085,1.03 ± 0.072,0.972 ± 0.091,0.706 ± 0.029,1.22 ± 0.17,0.97 ± 0.085,0.996 (active)
CC(N)C12CC3CC(CC(C3)C1)C2.Cl (stereo not drawn),0.598 ± 0.14,1.07 ± 0.12,1.04 ± 0.068,0.919 ± 0.033,0.899 ± 0.1,0.966 ± 0.27,0.543 (inactive)
CCOC(=O)[C@H](CCc1ccccc1)N[C@H]1CCc2ccccc2N(CC(=O)O)C1=O [Prestw-1129],1.13 ± 0.097,0.978 ± 0.079,0.941 ± 0.06,1.02 ± 0.045,1 ± 0.047,0.879 ± 0.087,0.994 (active)
CCCOc1ccc(C(=O)OCCN(CC)CC)cc1N.Cl,0.857 ± 0.14,1.03 ± 0.1,0.928 ± 0.077,1.01 ± 0.044,1.2 ± 0.19,1.44 ± 0.15,1 (active)
Cc1occc1C(=O)NN=Cc1cc([N+](=O)[O-])ccc1O,1.12 ± 0.11,0.959 ± 0.12,1.16 ± 0.079,0.681 ± 0.096,1.23 ± 0.095,1.27 ± 0.28,0.997 (active)
Cc1c(C(=O)Nc2cccc3ccccc23)cccc1[N+](=O)[O-],0.854 ± 0.25,1.2 ± 0.12,1.04 ± 0.18,0.807 ± 0.034,1.22 ± 0.22,1.41 ± 0.42,0.633 (inactive)
Cl.OC(CCN1CCCC1)(c1ccccc1)C1CCCCC1 (stereo not drawn),0.822 ± 0.28,1.13 ± 0.061,1.12 ± 0.088,0.625 ± 0.025,1.07 ± 0.14,1.18 ± 0.26,0.976 (active)
Cc1ccc(C(=O)NC(=Cc2ccccc2)C(=O)NCCCn2ccnc2)cc1,0.949 ± 0.077,1.03 ± 0.069,0.907 ± 0.083,1.01 ± 0.045,1.45 ± 0.25,1.12 ± 0.074,1.01 (active)
CC1=C(CC(=O)O)c2cc(F)ccc2/C1=C\c1ccc(S(C)=O)cc1 (stereo not drawn),0.984 ± 0.14,0.828 ± 0.061,1.13 ± 0.098,1.09 ± 0.051,1.23 ± 0.073,1.41 ± 0.13,1 (active)
CC(=O)N1CCN(c2ccc(OCC3COC(Cn4ccnc4)(c4ccc(Cl)cc4Cl)O3)cc2)CC1 (stereo not drawn),0.669 ± 0.058,1.1 ± 0.085,1.08 ± 0.023,1.07 ± 0.059,1.14 ± 0.12,1.18 ± 0.11,0.92 (active)
COC1CCN(C2CN(C(=O)CCn3cnc4ccccc4c3=O)C2)CC1,1.05 ± 0.052,1.08 ± 0.092,0.882 ± 0.044,1.01 ± 0.052,1.27 ± 0.076,1.13 ± 0.24,0.994 (active)
CCOC(=O)C1=C(C)NC(=Cc2ccccc2[N+](=O)[O-])C1=O,1.66 ± 0.13,0.864 ± 0.2,0.872 ± 0.13,0.275 ± 0.024,0.0881 ± 0.019,0.064 ± 0.016,0.755 (active)
